Reference: PubChem BioAssay AID493201 (National Center for Advancing Translational Sciences (NCATS), 2011)
Records with an inconclusive call do not appear. A number with no mark means an inactive call. Active and inactive are the calls of the source. Calls follow the shape of the dose curve; as a rule, active = well fitted activation curve with a large enough effect; inconclusive = small, poorly fitted or top-dose-only effect; inactive = no such curve, though single readings can be large or run the other way.

Test: qHTS Assay for Identifying a Potential Treatment of Ataxia-Telangiectasia: Secondary assay (no NCS) hit validation;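 also: phosphorylated KAP1 signal as a proxy for ATM-like kinase activity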; as to activation: 0% is about no effect
Conditions: A-T patient fibroblasts, AlphaLISA, no DNA damage added, 90 min; series mostly up to 76.9 µM; activation: at the top concentration
Excerpt: NIH Chemical Genomics Center [NCGC]
NIH Molecular Libraries Probe Centers Network [MLPCN]
Assay Submitter (PI): Wei Zheng and Yosef Shiloh
Ataxia-telangiectasia (A-T) is a devastating and progressive disease for which, there is no cure. Although A-T is a multisystem disease, it is stereotyped characterized by its neurological symptoms such as truncal ataxia, due to cerebellar cortical degeneration of the Purkinje and granule cells. Other symptoms of A-T are telangiectasias (dilated blood vessels), primary immunodeficiency, marked sensitivity to ionizing radiation (IR), chromosomal instability and predisposition to cancer.
The underlying genetic cause of A-T is null mutations in the ATM (A-T mutated) gene. ATM is a nuclear serine/threonine kinase that functions as a master regulator of the cellular responses to double strand breaks (DSBs) in the DNA. Upon activation by DSBs, ATM phosphorylates a plethora of downstream targets, including KAP-1 on […]. KAP-1 phosphorylation occurs shortly in response to DSBs and mediates global chromatin relaxation, which facilitates DSB repair. To screen for small molecules that will compensate for the loss of ATM in cells derived from A-T patients, we monitored KAP-1 phosphorylation as a readout for ATM-like activity using an AlphaLISA assay. This secondary assay omits NCS, which creates double-stranded DNA breaks.
Step,Parameter,Value,Description
1. Cell Plating, 3 ul, 500 cells/well in OPTI-MEM, 1% FBS, 1% Pen/Strep
3. Library compounds, 23 nl, 76.7 - 0.61uM dilution series final concentration
4. Incubation, 60 min, 37C, 5% CO2, 95% humidity
6. Incubation, 30 min, 37C, 5% CO2, 95% humidity
7. Reagent, 1 ul, Premixed detection reagents and lysis buffer
8. Reagent, 1 ul, 0.6% Antifoam A
9. Incubation, 6 hr, 25C, 95% humidity
10. Readout, EnVision, EnVision plate reader. AlphaScreen 1536-well protocol
Cells were plated using medium-binding white solid-bottom tissue culture treated Kalypsys plates. Multidrop dispense of 3 uL of F2112 (hTERT immortalized A-T patient fibroblast cells). Detection reagent and lysis buffer was 3.75nM Rab-a-pKAP1 antibody bound to 75 ng/ul AlphaScreen SA donor bead, 3.75 nM Biot-M-a-KAP1 antibody bound to AlphaLISA protein A acceptor bead, 0.5x protease inhibitor cocktail and 0.25x PerkinElmer lysis buffer. EnVision protocol for 1536-well AlphaScreen read (30ms excitation, 100ms read), about 10 min/plate.
Potency is read from the fitted curve at half-maximal effect.

| Compound | activation [%] | Potency |
| --- | --- | --- |
| CCOC(=O)CN(C(=O)CSc1nnc(COc2ccc(OC)cc2)n1CC)c1ccccc1 | 5.38 |  |
| CCNC(=S)N(CCc1c(C)[nH]c2ccccc12)Cc1cccnc1 | 26.9 |  |
| O=C(CSc1nnc(CNC(=O)c2ccccc2)o1)NCCc1ccccc1 | 22.6 |  |
| CCC12CN(C(=O)c3ccc([N+](=O)[O-])cc3)CC(CC)(CN(C(=O)c3ccc([N+](=O)[O-])cc3)C1)C2=O |  | 0.207 µM (active) |
| c1ccc2c(c1)nc(Nc1ccc(N3CCCCC3)cc1)c1nncn12 | 7.63 |  |
| CCCCN(c1nc2ccccc2nc1Cl)S(=O)(=O)c1ccc(C)cc1 | 17.4 |  |
| COc1ccc(NS(=O)(=O)c2ccc(N3CC(O)=C(c4ccccc4)C3=N)cc2)cc1 | -5.38 |  |
| Cc1ccc(C)c(-n2c(SCC(=O)NC(C(=O)O)C(C)C)nnc2-c2cccc(Cl)c2)c1 (stereo not given) |  | 46.3 µM (active) |
| COc1cc(CCC(=O)OCC(=O)N2CCc3ccccc32)cc(OC)c1OC | -4.35 |  |
| NC(=O)c1cc2ccccc2o/c1=N/NC(=O)c1cccc(F)c1 | -4.35 |  |
| CCN(CC)CCNC(=O)CCc1c(C)nc2c(c(C)nn2-c2ccc(C)cc2)c1C | -2.54 |  |
| CC(C)(CN1CCN(c2ccccc2)CC1)NS(=O)(=O)c1ccccc1 | -15.1 |  |
| COc1ccc(CNC(=O)CN2C(=O)CSc3ccc(S(=O)(=O)N4CCOCC4)cc32)c(OC)c1 | 9.57 |  |
| CC(C)CN(CC(C)C)C(=O)c1cc2c(=O)n3ccccc3nc2s1 | 12.9 |  |
| O=C(NC(=O)c1c(F)cccc1F)Nc1ccccc1SC(F)F | 21.7 |  |
| CC1(C)CC2(CCO1)OC(=O)CC2C(=O)Nc1c(Cl)cccc1Cl (stereo not given) | -1.08 |  |
| CCn1c2ccccc2c2c3ncc4cccn4c3ccc21 |  | 36.8 µM (active) |
| Cc1nn(C)c(Cl)c1CN1CCN(C2CCCC2)C(CCO)C1 (stereo not given) | -1.74 |  |
| CCc1ccc(NC(=O)N[C@H](C(=O)O)C(C)CC)cc1 (stereo not given in full) | -2.54 |  |
| Cc1c(Cc2ccccc2)c(NCCCO)n2c(nc3ccccc32)c1C#N | 9.57 |  |

| Compound | activation [%] | Potency |
| --- | --- | --- |
| Nc1nc2ccccc2cc1-c1cccs1 | -2.15 |  |
| COc1cccc(C2C(C(N)=O)=C(C)Nc3nc(CCCO)nn32)c1 (stereo not given) | -0.87 |  |
| CCC(C)N1C(=S)SC(C)(C)C1N(O)C(=O)NC1CCCCC1 (stereo not given) | -0.848 |  |
| Cc1cc(C)n2nc(C(=O)OCCOc3ccc(F)cc3)nc2n1 |  | 58.2 µM (active) |
| O=C(CCCC(=O)N1CCCC1)N1CCCC1 | 7.53 |  |
| CC1=NOC2(C1)N(C)c1ccccc1C2(C)C (stereo not given) | 3.23 |  |
| COc1ccc(-c2cc(C(F)(F)F)c(C#N)c(SCC(=O)O)n2)cc1OC | -4.24 |  |
| Cc1ccc(C(=O)c2c(C)oc3c2C(=O)C(=O)c2ccccc2-3)cc1 | 25.2 |  |
| CN(C)c1cc(Nc2ccc(O)cc2)c([N+](=O)[O-])c2nonc12 | 15.3 |  |
| CS(=O)(=O)c1ccc(-c2csc(-c3cccnc3)n2)cc1 | 6.96 |  |
| COc1ccc2nc(NCCCNC(=O)c3cc(OC)c(OC)c(OC)c3)c(C#N)cc2c1 | 6.45 |  |
| CCN1C/C(=C/c2sccc2C)c2nc3ccccc3c(C(=O)O)c2C1 |  | 16.4 µM (active) |
| CN(Cc1ccccc1)C(=O)c1cccc(N2C(=O)C3CC=CCC3C2=O)c1 (stereo not given) | -19.5 |  |
| S=c1[nH]nc(COc2ccccc2)n1/N=C/c1ccccc1Cl | -19.5 |  |
| CCn1c(SCc2cccc(F)c2)nnc1-c1ccncc1 | 11.8 |  |
| C=CCSc1nc2ccccc2n1C(=O)/C=C/c1cc(OC)c(OC)c(OC)c1 | -3.48 |  |
| Cc1ccc(NC(=O)Nc2cccnc2)cc1NC(=O)Nc1cccnc1 | -0.87 |  |
| CCOc1cc(/C=C/c2nc3ccccc3c(=O)[nH]2)ccc1O | -5.08 |  |
| Oc1ccc(-c2nccc(-c3ccc(F)cc3)n2)cc1 |  | 5.82 µM (active) |
| COc1ccc(C(=O)CSc2nc3ncccc3[nH]2)cc1OC | -4.24 |  |
